Measured values taken from PubChem BioAssay AID602127 (Broad Institute, 2011).
Measured potencies and affinities stand elsewhere. Activity calls are given as the source filed them.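 The calls were made as follows: active = every repeat test judged active, meaning a falling signal with potency within twice the top valid dose; inconclusive = repeat tests disagree on the call; inactive = every repeat test inactive, including signal moving upward.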

Biological target: Cyclin-dependent kinase 2 (Homo sapiens) (UniProt P24941)
Assay: CDK2 kinase inhibitors, off-target check, dose response, selectivity assay for Dyrk1A inhibitor project, biochemical, cherry-picked samples (AID 602127)
Conditions: CDK2/cyclin A kinase, ADP-Glo luminescence, 60 min; series mostly up to 10 µM

For `COc1ccc2c(c1)[nH]c1c(C)nccc12`, the outcome was “inactive”.
